Experimental data taken from PubChem BioAssay (Tox21).
Results filed as inconclusive are left out. Activity calls are given as the source filed them. Unless noted, the call rests on the fitted dose curve; in most records, active means well fitted curve in the direction sought with a large enough effect in the repeat runs; inconclusive means weak or mixed curves; inactive means no such curve, though single readings can be large; an effect the other way counts as inactive or inconclusive.

How the values were obtained:
[1] = qHTS assay for small molecules that induce genotoxicity in human embryonic kidney cells expressing luciferase-tagged ATAD5 (AID 651632); further: nearly all actives have a fitted effect of over 15% in size
Method in brief: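 Quantitative HTS in HEK293T expressing luciferase-tagged ATAD5, whose levels rise upon DNA damage. Exposure ran 16 hr at 37C and 5% CO2, with luminescence read 30 min after Amplite addition at room temperature.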

[2] = qHTS assay for small molecules that induce genotoxicity in human embryonic kidney cells expressing luciferase-tagged ATAD5 - cell viability (AID 651634; calls by dose curve; further: nearly all actives have a fitted effect of over 25% in size; further: potency means the concentration at half of the fitted maximal effect)
Method in brief: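 After 15.5 hr incubation with compound at 37C, 5% CO2, HEK293T ATAD5-luciferase cells received CellTiter-Fluor reagent; fluorescence intensity was quantified following 30 min at 37C.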

[3] = qHTS assay for small molecule disruptors of the mitochondrial membrane potential - cell viability (AID 720634; calls by dose curve; further: nearly all actives have a fitted effect of over 20% in size; further: potency means the concentration at half of the fitted maximal effect)
Method in brief: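 ATP-based luminescent viability readout (CellTiter-Glo, 30 min, room temperature) in HepG2 cells multiplexed with the m-MPI membrane potential dye; compound exposure lasted 1 hr at 37 C.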

[4] = qHTS assay for small molecule disruptors of the mitochondrial membrane potential (AID 720635); further: potency means the concentration at half of the fitted maximal effect
Method in brief: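 Mitochondrial membrane potential tracked with Mito-MPS dye, red aggregates (ex 540/em 590 nm) against green monomers (ex 490/em 535 nm). Compound treatment 1 hr at 37C, dye 30 min in HepG2.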

[5] = qHTS assay to test for compound auto fluorescence at 590 nm (red) in HepG2 cells (AID 720674)
Method in brief: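 1 hr compound incubation on HepG2 cells, 37 C, 5% CO2; plate read ex 540 nm / em 590 nm; intensities reported as Rose Bengal sodium equivalents.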

[6] = qHTS assay to test for compound auto fluorescence at 535 nm (green) in HepG2 cells (AID 720675)
[7] = qHTS assay to test for compound auto fluorescence at 460 nm (blue) in HEK293 cells (AID 720678)
Method in brief: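 Auto fluorescence in the blue band was quantified as triamterene equivalency. HEK293 cells were seeded at 2,000/well, dosed after a 4-5 hr attachment, and kept overnight at 37C before the 405/460 nm reading.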

[8] = qHTS assay to test for compound auto fluorescence at 590 nm (red) in HEK293 cells (AID 720679)
Method in brief: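 Autofluorescence equivalency to Rose Bengal sodium, 540/590nm, in HEK293 cells exposed overnight to 23 nL compound per well.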

[9] = qHTS assay for small molecule agonists of the p53 signaling pathway - cell viability (AID 651633; calls by dose curve; further: nearly all actives have a fitted effect of over 30% in size; further: potency means the concentration at half of the fitted maximal effect)
Method in brief: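 Viability counter-read: CellTiter-Glo luminescence (30 min, room temperature) in the same p53RE-bla plates. These plates had been exposed to compounds for 16 h at 37 C.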
On the % scale 0 is the no-effect control and ±100 the full control effect.

O=C1c2ccccc2C(=O)C1C(=O)C(c1ccccc1)c1ccccc1
inactive: Potency [1] | Potency [2] | Potency [3] | outcome [5] | outcome [6] | outcome [7] | outcome [8]
active: Potency [4] 21.1 µM

O=C(Nc1ccccc1)Nc1ccnc(Cl)c1
active: Potency [4] 0.386 µM
inactive: Potency [1] | Potency [9] | Potency [3] | outcome [5] | outcome [6] | outcome [7] | outcome [8]

[CH3][Sn]([CH3])([Cl])[Cl]
inactive: Potency [1] | Potency [2] | Potency [3] | Potency [4] | outcome [5] | outcome [6] | outcome [7] | outcome [8]

O=S1OC[C@@H]2[C@H](CO1)[C@]1(Cl)C(Cl)=C(Cl)[C@@]2(Cl)C1(Cl)Cl (stereo partly drawn)
active: Potency [9] 61.1 µM
inactive: Potency [1] | Potency [2] | outcome [5] | outcome [6] | outcome [7] | outcome [8]

COP(=S)(OC)Oc1cc(Cl)c(I)cc1Cl
inactive: Potency [1] | Potency [9] | Potency [2] | outcome [5] | outcome [6] | outcome [7] | outcome [8]

OC(c1ccc(Cl)cc1)(c1ccc(Cl)cc1)c1cccnc1
inactive: Potency [1] | Potency [2] | Potency [3] | outcome [5] | outcome [6] | outcome [7] | outcome [8]
active: Potency [4] 54.5 µM

c1cc2ccc3cccc4ccc(c1)c2c34
inactive: Potency [1] | Potency [9] | Potency [2] | outcome [5] | outcome [6] | outcome [7] | outcome [8]

O=Cc1ccc(Cl)cc1Cl
inactive: Potency [1] | Potency [9] | Potency [3] | outcome [5] | outcome [6] | outcome [8]

CCCCC(CC)COP(=O)(Oc1ccccc1)Oc1ccccc1 (stereo not drawn)
inactive: Potency [1] | Potency [9] | Potency [2] | outcome [5] | outcome [6] | outcome [7] | outcome [8]

C=C(C#N)CCC#N
inactive: Potency [1] | Potency [9] | Potency [3] | outcome [5] | outcome [6] | outcome [7] | outcome [8]

O=[Se]=O
active: Potency [2] 0.764 µM
inactive: Potency [1] | Potency [9] | outcome [5] | outcome [6] | outcome [7] | outcome [8]

CC(O)(CS(=O)(=O)c1ccc(F)cc1)C(=O)Nc1ccc(C#N)c(C(F)(F)F)c1 (stereo not drawn)
inactive: Potency [1] | Potency [9] | Potency [2] | outcome [5] | outcome [6] | outcome [7] | outcome [8]

C=CC(=O)OCC(C)O (stereo not drawn)
inactive: Potency [1] | Potency [2] | Potency [3] | Potency [4] | outcome [5] | outcome [6] | outcome [8]

Cc1c(F)c(F)c(COC(=O)C2C(/C=C(\Cl)C(F)(F)F)C2(C)C)c(F)c1F (stereo not drawn)
active: Potency [4] 30.6 µM
inactive: Potency [1] | Potency [2] | Potency [3] | outcome [5] | outcome [6] | outcome [8]

CC1(C)CCC(Cc2ccc(Cl)cc2)C1(O)Cn1cncn1 (stereo not drawn)
inactive: Potency [1] | outcome [5] | outcome [6] | outcome [7] | outcome [8]
active: Potency [3] 54.5 µM | Potency [4] 54.5 µM

O=C(NC(=O)c1c(F)cccc1F)Nc1ccc(OC(F)(F)C(F)OC(F)(F)F)c(Cl)c1 (stereo not drawn)
inactive: Potency [1] | Potency [2] | Potency [3] | outcome [5] | outcome [6] | outcome [7] | outcome [8]

Clc1ccc(C(OCCN2CCCCC2)c2ccccc2)cc1 (stereo not drawn)
inactive: Potency [1] | Potency [2] | Potency [3] | fluorescence, relative to Rose Bengal [5] -0.716% [at 18.6 µM] | fluorescence, % of fluorescein control [6] -0.0264% [at 18.6 µM] | fluorescence, % of triamterene [7] 0.0368% [at 18.6 µM] | fluorescence, % of fluorescent control [8] 0.965% [at 18.6 µM]

COC(=O)C(C)N(C(=O)Cc1ccccc1)c1c(C)cccc1C (stereo not drawn)
inactive: Potency [1] | outcome [5] | outcome [6] | outcome [7] | outcome [8]

O=C1C(=O)c2cccc3cccc1c23
inactive: Potency [9] | outcome [5] | outcome [6] | outcome [7] | outcome [8]
active: Potency [2] 54.4 µM | Potency [4] 54.4 µM

CO/N=C(/C(=O)OC)c1ccccc1COc1ccccc1C
inactive: Potency [1] | outcome [5] | outcome [6] | outcome [7] | outcome [8]

CC(C)(C)C(O)C(Oc1ccc(Cl)cc1)n1cncn1 (stereo not drawn)
inactive: Potency [1] | outcome [5] | outcome [6] | outcome [7] | outcome [8]

C=CCN1CC[C@]23c4c5ccc(O)c4O[C@H]2C(=O)CC[C@@]3(O)[C@H]1C5
inactive: Potency [9] | Potency [3] | Potency [4] | outcome [5] | outcome [6] | outcome [8]

C[C@@H]1CC[C@H]2[C@@H](C)C(=O)O[C@@H]3O[C@@]4(C)CC[C@@H]1[C@]32OO4
inactive: Potency [1] | Potency [3] | Potency [4] | outcome [5] | outcome [6] | outcome [7] | outcome [8]

N#CCC#N
inactive: Potency [1] | Potency [3] | outcome [5] | outcome [6] | outcome [7] | outcome [8]

CC(C)N(CCC(C(N)=O)(c1ccccc1)c1ccccn1)C(C)C (stereo not drawn)
inactive: Potency [1] | Potency [3] | Potency [4] | outcome [5] | outcome [6] | outcome [7] | outcome [8]

C/C=C/C=O
inactive: Potency [1] | outcome [5] | outcome [6] | outcome [7] | outcome [8]

O=C(O)C1(c2ccc3c(c2)OC[C@H](Cc2ccc(-c4ccccc4)cc2)[C@H]3O)CCCC1
inactive: Potency [1] | Potency [3] | outcome [5] | outcome [6] | outcome [7] | outcome [8]

CC(C)O.CC(C)O.OCCN(CCO)CCO.OCCN(CCO)CCO.[Ti]
inactive: outcome [5] | outcome [6] | outcome [7] | outcome [8]

CC(C)N(C(=O)COc1nnc(C(F)(F)F)s1)c1ccc(F)cc1
inactive: Potency [1] | outcome [5] | outcome [6] | outcome [7] | outcome [8]

CCCCC(O)(Cn1cncn1)c1ccc(Cl)cc1Cl (stereo not drawn)
inactive: Potency [1] | outcome [5] | outcome [6] | outcome [7] | outcome [8]
active: Potency [4] 54.4 µM

CC(C)(C)c1cc([N+](=O)[O-])cc([N+](=O)[O-])c1O
active: Potency [4] 0.484 µM
inactive: Potency [1] | outcome [5] | outcome [6] | outcome [7] | outcome [8]

BrCC(Br)C1CCC(Br)C(Br)C1 (stereo not drawn)
active: Potency [4] 27.2 µM
inactive: Potency [9] | Potency [2] | Potency [3] | outcome [5] | outcome [6] | outcome [7] | outcome [8]

CCOC(=O)[C@]1(c2ccccc2)Oc2ccccc2[C@@H]1N
inactive: Potency [1] | Potency [2] | Potency [3] | outcome [5] | outcome [6] | outcome [7] | outcome [8]

CCOP(=S)(OCC)SCn1nnc2ccccc2c1=O
active: Potency [3] 27.3 µM | Potency [4] 27.3 µM
inactive: Potency [1] | outcome [5] | outcome [6] | outcome [7] | outcome [8]

COc1nn(CSP(=S)(OC)OC)c(=O)s1
inactive: Potency [1] | Potency [3] | outcome [5] | outcome [6] | outcome [7] | outcome [8]

CN1[C@@H]2CC[C@H]1CC(OC(=O)c1cc(Cl)cc(Cl)c1)C2 (stereo partly drawn)
inactive: Potency [1] | Potency [2] | Potency [3] | outcome [5] | outcome [6] | outcome [7] | outcome [8]

O=C(O)C(F)(F)C(F)(F)C(F)(F)C(F)(F)C(F)(F)C(F)(F)C(F)(F)C(F)(F)C(F)(F)F
inactive: Potency [1] | Potency [2] | Potency [3] | outcome [5] | outcome [6] | outcome [7] | outcome [8]

Cl/C=C\C[N+]12CN3CN(CN(C3)C1)C2
inactive: Potency [9] | Potency [2] | Potency [3] | Potency [4] | outcome [5] | outcome [6] | outcome [8]

Clc1cc(C(Cl)(Cl)Cl)cnc1Cl
inactive: Potency [9] | Potency [2] | Potency [3] | outcome [5] | outcome [6] | outcome [8]

COC(=O)C(Br)CBr (stereo not drawn)
inactive: Potency [2] | Potency [3] | outcome [5] | outcome [6] | outcome [8]

C/C(=C\c1ccccc1)[N+](=O)[O-]
active: Potency [2] 24.3 µM | Potency [4] 30.6 µM
inactive: Potency [1] | Potency [3] | outcome [5] | outcome [6] | outcome [8]

NS(=O)(=O)C(F)(F)C(F)(F)C(F)(F)C(F)(F)C(F)(F)C(F)(F)C(F)(F)C(F)(F)F
inactive: Potency [1] | Potency [2] | outcome [5] | outcome [6] | outcome [7] | outcome [8]
active: Potency [4] 1.93 µM

O=C(NC(=O)c1c(F)cccc1F)Nc1cc(Cl)c(Oc2ncc(C(F)(F)F)cc2Cl)c(Cl)c1
inactive: Potency [1] | Potency [2] | outcome [5] | outcome [6] | outcome [7] | outcome [8]

CCOP(=S)(Oc1ccc([N+](=O)[O-])cc1)c1ccccc1 (stereo not drawn)
inactive: Potency [1] | outcome [5] | outcome [6] | outcome [7] | outcome [8]
active: Potency [4] 21.7 µM

COCCOCCO
inactive: Potency [1] | Potency [2] | Potency [3] | outcome [5] | outcome [6] | outcome [7] | outcome [8]

NC(=O)CI
inactive: Potency [1] | Potency [2] | Potency [3] | outcome [5] | outcome [6] | outcome [7] | outcome [8]

O=C=Nc1ccc(Cl)cc1
inactive: outcome [5] | outcome [6] | outcome [7] | outcome [8]
active: Potency [3] 21.7 µM | Potency [4] 0.172 µM
